tim10-1 inh – growth inhibitors of tim10-1 mutant yeast, primary screen, luminescence, uHTS. actives 2.2% (n = 330,000). S. cerevisiae tim10-1 ts strain growth, BacTiter-Glo, 24 h. inhibition, % at 20 µM. AID 463190, 2010;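 active means inhibition of at least 40%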;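 further: mutant grown at 25 °C; 0% = DMSO wells with yeast and 100% = wells holding no yeast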
tim23-1 inh – growth inhibitors of tim23-1 mutant yeast, primary screen, luminescence, uHTS; S. cerevisiae tim23-1 growth, BacTiter-Glo luminescence, 24 h; inhibition, % at 20 µM; actives 1.3% (n = 330,000); AID 463212, 2010;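 active means growth inhibition of the mutant yeast at or above 50%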;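 further: temperature-sensitive mutant grown at 25 °C; plate controls were DMSO-treated mutant yeast for no effect and medium wells lacking yeast for full effect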
TIM10 inh – growth inhibitors of isogenic TIM10 control yeast, primary screen, counter-screen for tim10-1 yeast inhibitor project, luminescence, uHTS; S. cerevisiae TIM10 strain growth, BacTiter-Glo luminescence, 24 h; inhibition, % at 10 µM; actives 1.4% (n = 330,000);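 active means inhibition of 40% or more at the single tested concentration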;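 further: wild-type TIM10 isogenic control strain grown at permissive 25 °C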
NLRP3 yeast inh – NALP3 inflammasome inhibitors in reconstituted yeast, primary screen, luminescence, uHTS. Yeast reconstituted NLRP3/ASC/caspase-1, beta-gal luminescence, 24 h. inhibition, % at 10 µM. actives 0.39% (n = 330,000);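 active means inhibition of 50% or more; inactive means inhibition below 50%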;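 further: plate controls were induced DMSO wells for no effect and uninduced yeast grown without galactose for full effect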
PfHsp90 set2 – growth inhibition of PfHsp90-expressing yeast, primary screen, antimalarial PfHsp90 inhibitor project, S. cerevisiae, BacTiter-Glo luminescence, single point, set 2; actives 0.32% (n = 310,000); inhibition, % at 9.4 µM; BacTiter-Glo ATP, 48 h; yeast lacking PDR1 and PDR3 efflux regulators; AID 504621, 2011;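 active means every replicate shows inhibition above about 80%, whatever the replicate mean, limit read from the data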;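 further: 0% = DMSO neutral controls and 100% = 20 µM radicicol positive controls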
TIM10 conf – growth inhibitors of wild-type TIM10 yeast, confirmation, counter-screen for tim10-1 synthetic lethality project, single concentration, luminescence, S. cerevisiae | inhibition, % at 10 µM | S. cerevisiae tim10 strain growth, BacTiter-Glo luminescence, 24 h | shares compounds with TIM10 inh | actives 63% (n = 4,600);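 active means inhibition of yeast growth at or above a set limit in either of two replicates at 10 µM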;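 further: this counterscreen used the strain with wild-type TIM10; 0% = yeast with DMSO and 100% = medium wells lacking yeast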
The depositor's hits bear a star; . = no result shown; ! = not active in a repeat. Only some compounds are listed: those with a hit (about 3.7% of all), similar ones and a draw of the others.

SMILES | tim10-1 inh | tim23-1 inh | TIM10 inh | NLRP3 yeast inh | PfHsp90 set2 | TIM10 conf
COc1ccc(S(=O)(=O)n2nc(OC(=O)c3ccc(C)cc3)cc2N)cc1 | 34 | 39 | 53* | 1 | 0 | 35*
CC(=O)c1ccc(NC(=O)CCS(=O)(=O)c2ccc3c(c2)n(C)c(=O)c(=O)n3C)cc1 | -17 | -7 | 5 | 12 | -14 | .
CCOC(=O)N1CCN(Cc2nc(N)nc(Nc3ccc(Oc4ccccc4)cc3)n2)CC1 | 20 | 20 | 8 | 1 | -34 | .
COc1cccc(/C=C2\N=C(c3c(-c4ccccc4)noc3C)OC2=O)c1 | 40 | 49 | 47* | -5 | 7 | 25
COc1ccc(-c2cc3ccccc3n2CC(O)Cn2nc(C)cc2C)cc1 (stereo not drawn) | 32 | 35 | 41* | 8 | -10 | 35*
O=C(CNc1ccc(F)cc1)N/N=C/c1c(O)ccc2ccccc12 | -8 | 39 | 44* | 19 | -3 | 42*
C/C(=N\NC(=S)NCc1ccccc1)c1cccs1 | 15 | 38 | 28 | 26 | -19 | .
O=C(Cn1c2ccc(F)cc2c2nc3n(c(=O)c21)CCS3)Nc1ccc(Cl)cc1F | 38 | 8 | 41* | -4 | -22 | 34*
CCCCOc1ccc(OCCSc2nc3ccccc3n2CC(=O)O)cc1 | -5 | 11 | 5 | 15 | 3 | .
CCN1/C(=C/c2ccc3cc(C)ccc3[n+]2CC)Sc2cc(C)c(C)cc21 | -10 | -4 | 52* | 24 | 101* | 79*
NS(=O)(=O)c1cccc(NC(=O)c2cccc(-c3ccc(O)cc3)c2)c1 | -23 | 4 | 0 | 16 | 14 | .
C/C(=N\NC(=S)Nc1ccc(F)cc1)c1ccc2c(c1)OCCO2 | 35 | 38 | 44* | 22 | 0 | 51*
CC(C)(C)NC(=O)[C@@H]1CN(Cc2cccnc2)CCN1C[C@@H](O)C[C@@H](Cc1ccccc1)C(=O)N[C@H]1c2ccccc2C[C@H]1O | 22 | -6 | 3 | 5 | 4 | .
O=C([O-])c1ccccc1-[n+]1c(-c2ccccc2)cc(-c2ccccc2)cc1-c1ccccc1 | 1 | 4 | 9 | -2 | 7 | .
CN(C(=O)CSc1nnc(N)s1)C1CCCCC1 | -1 | -1 | 1 | 2 | -2 | .
COc1ccc(C(=O)N/C(=C/c2ccc(Cl)cc2)C(=O)NCc2ccncc2)cc1 | -9 | -9 | 96* | 11 | -3 | 4
O=C(Nc1c(F)cccc1F)c1cnc(N2CCN(c3ccccn3)CC2)c2ccccc12 | 35 | 31 | 43* | 18 | -13 | 38*
CC(=O)NNc1nc(-c2ccccc2)c2cc(Br)ccc2n1 | 10 | -24 | 11 | 10 | . | .
O=C(/C=C/c1ccccc1)Nc1ccc(C(=O)N2CCCCC2)cc1 | 34 | 17 | 48* | 18 | 21 | 26
COc1ccccc1N(CC(=O)NCc1ccc2c(c1)OCO2)C(=O)CCC(=O)Nc1nccs1 | 0 | 4 | 14 | 14 | 2 | .
CCN(CC)CCCN(C(=O)c1ccco1)c1nc(-c2ccc(C)cc2)cs1 | 23 | 5 | 14 | 15 | 9 | .
O=C(N/C(=C/c1ccccc1Cl)C(=O)N1CCCC1)c1ccccc1 | -10 | 32 | 16 | 19 | 2 | .
C/C(=N\NC(=O)c1ccc(Br)cc1)c1cccc(NC(=O)c2cccnc2)c1 | 12 | 9 | 6 | -1 | -13 | .
CN(C)CCNCCCNc1c2ccccc2nc2cccc([N+](=O)[O-])c12 | . | . | . | . | 16 | .
Cc1cc(-c2ccccc2)n[nH]1 | 8 | 10 | -7 | 3 | 6 | .
SMILES | tim10-1 inh | tim23-1 inh | TIM10 inh | NLRP3 yeast inh | PfHsp90 set2 | TIM10 conf
Cc1ccc(/C=N/n2c(-c3cccc(Cl)c3)n[nH]c2=S)o1 | 35 | 44 | 42* | 0 | . | 26
CNC(=S)NCc1ccc2[nH]c(C)cc2c1 | -11 | 0 | -9 | -4 | 22 | .
COc1ccc(S(=O)(=O)N(Cc2nc3ccccc3c(=O)[nH]2)C2CCCC2)cc1 | 30 | 30 | 42* | 3 | -5 | 13
C/C=C(/C)C(=O)OC1c2c(ccc3ccc(=O)oc23)OC(C)(C)C1OC(C)=O (stereo not drawn) | 39 | 34 | 42* | 4 | 28 | 2
CCc1ccc(/C=C2\SC(N3CCCC3)=NC2=O)cc1 | 21 | 38 | 44* | 42 | -18 | 41*
O=C(NCCOc1ccccc1)C1Nc2ccc(C(F)(F)F)cc2C2c3ccccc3CC12 (stereo not drawn) | 23 | 36 | 6 | 4 | 2 | .
O=C(Nc1cccc(N=Cc2cc(Br)cc(Br)c2O)c1)c1ccco1 | . | . | . | . | 9 | .
C=C1CC2(OC1=O)c1ccccc1CCc1ccccc12 | . | . | . | . | -61 | .
CCOC(=O)[C@@H]1[C@H]2COc3cc(OC)ccc3[C@@H]2N2C(=O)N(c3cccc(F)c3)C(=O)[C@@]12C | 24 | 20 | 9 | 3 | 3 | .
COc1ccc(-c2onc3ccc(C(=O)/C=C/N(C)C)cc23)cc1 | 34 | 31 | 35 | 6 | -37 | .
CC(C)(C)c1ccc(OCCNC(=S)Nc2ccccc2)cc1 | 33 | 23 | 54* | 10 | 2 | 39*
CC1(C)c2[nH]c3ccccc3c2C[C@@H]2C(=O)N(Cc3ccccc3F)C(=O)N21 | 36 | 27 | 41* | 21 | -12 | 26
C/C(=N\Nc1ccc(S(=O)(=O)N2CCCCC2)cn1)c1cccc(Br)c1 | 25 | 45 | 41* | 12 | 0 | 45*
O=C1C=CC2=C3c4cc(O)c(O)cc4CC3(O)COC2=C1O (stereo not drawn) | . | . | . | . | 21 | .
Cn1cc(Br)c(NC(=O)/C=C/C(=O)O)n1 | 2 | 17 | 66* | 4 | -19 | 3
CCCn1cnc2cc(NC(=O)c3cccs3)ccc21 | 24 | 49 | 61* | 40 | -2 | 42*
Cc1ccc(S(=O)(=O)NCC(=O)NCC(=O)OCC(=O)NC(=O)NC(C)(C)C)cc1C | -14 | 20 | 8 | 3 | 28 | .
CC1CC(C)CN(C(=O)COC(=O)c2ccc([N+](=O)[O-])o2)C1 (stereo not drawn) | 21 | 22 | 25 | 20 | -34 | .
c1ccc(Cc2nc3ccccc3n2Cc2ccccc2)cc1 | 29 | 14 | 44* | 24 | -10 | 32*
O=C1CCNc2cc3ccccc3cc21 | 32 | 14 | 42* | 21 | 13 | 31
N#Cc1cccc(NC(=O)CSc2nnc(C3CC3)n2C2CC2)c1 | -7 | -5 | -4 | 7 | 14 | .

From PubChem
